# Screens (PubChem BioAssay)
# Compounds with a hit are over-represented: about 8.9% of the library has one in this group of screens.
# SW480 rereplic – induces DNA re-replication in SW480 colon adenocarcinoma cells | 340,000 tested, 1.8% active | Potency, µM (top dose mostly 46.1 µM), most hits filed as activators | SW480 DNA re-replication, Hoechst DNA content imaging, 48 h | AID 624297; further: nearly all actives have a fitted effect of over 55% in size
#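 First, 250 cells per well were seeded. Next, compound or vehicle (23 nL) was pinned in, plates sat 48 hr at 37 C. Finally Hoechst was added for 40 min before fluorescence scanning.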
# MCF10A rerep – inducers of DNA re-replication in MCF 10A breast cells | MCF 10A DNA re-replication, Hoechst nuclear intensity, 48 h | Potency, µM (series often up to 46.1 µM), actives largely listed as activators | 350,000 tested, 2.9% active | AID 624296; further: nearly all actives have a fitted effect of over 50% in size
# DRD3 antagonist – D3 dopamine receptor (human) antagonism; 360,000 tested, 2.5% active; D3R cells, DiscoveRx beta-arrestin luminescence, antagonist mode; stronger effect = lower value; max response, negative = inhibition, %; AID 652054; P35462; in the data active means max response below about -50%; inconclusive means no clear call, values can overlap the other calls
# Target sequence (P35462 whole entry, looked up): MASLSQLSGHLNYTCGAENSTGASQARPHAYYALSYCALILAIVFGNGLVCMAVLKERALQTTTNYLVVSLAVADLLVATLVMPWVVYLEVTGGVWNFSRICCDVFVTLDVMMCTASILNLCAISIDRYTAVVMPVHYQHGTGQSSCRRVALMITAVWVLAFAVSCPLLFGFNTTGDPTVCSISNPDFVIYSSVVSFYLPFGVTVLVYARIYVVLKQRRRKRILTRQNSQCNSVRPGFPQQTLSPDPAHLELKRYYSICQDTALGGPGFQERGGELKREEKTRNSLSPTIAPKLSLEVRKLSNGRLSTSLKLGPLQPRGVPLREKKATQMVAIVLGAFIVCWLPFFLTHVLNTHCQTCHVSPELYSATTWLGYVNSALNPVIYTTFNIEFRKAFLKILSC
#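 Cells plated overnight at 1500 cells/well, then exposed to library compounds with dopamine controls for 90 minutes at 37 degrees C. DiscoveRx reagent added for 30–60 minutes at room temperature; luminescence read, quantitative HTS format.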
# KB-3-1 cytotox – kills parental KB-3-1 adenocarcinoma cells; KB-3-1 viability, CellTiter-Glo ATP luminescence, 72 h; Potency, µM (highest dose often 46.1 µM), hits mostly cytotoxic; 400,000 tested, 1.4% active; further: nearly all actives have a fitted effect of over 60% in size
#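 Viability of parental KB-3-1 cells, measured by CellTiter-Glo luminescence, followed a 72 h incubation at 37 °C with pinned compounds in phenol-red-free DMEM containing 10% FBS.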
# KB-V1 MDR tox – kills drug-selected multidrug resistant KB-V1 cells. 400,000 tested, 3.4% active. Potency, µM (titrated, usually from 46.1 µM), usual class: cytotoxic. KB-V1 MDR cells viability, CellTiter-Glo, 72 h; further: nearly all actives have a fitted effect of over 60% in size
#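 Cytotoxicity toward P-gp-expressing KB-V1 cells was determined as loss of CellTiter-Glo luminescence after 72 h at 37 degrees C. Compounds were tested in quantitative HTS format across a concentration range, with curves fitted to normalized data.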
# DRD3 agonist – agonists of human D3 dopamine receptor. P35462. AID 652048. 410,000 tested, 0.58% active. max activation, %. D3R DiscoveRx beta-arrestin cells, luminescence, 90 min; in the data active means max activation above about 30%
#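 Agonist mode: compounds and dopamine controls were applied to plated cells for 90 min at 37 degrees C after an overnight attachment at 1500 cells/well. Luminescent read-out followed 30 - 60 minutes at room temperature with DiscoveRx detection reagent.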
# Hits are given with their value; . = inactive; ? = inconclusive; / = not tested or not shown; [ ] = another dose, or the depositor's remark. Unless noted, the call rests on the fitted dose curve; in most records, active means well fitted curve in the direction sought with a large enough effect; inconclusive means small, poorly fitted or top-dose-only effect, or another doubt; inactive means no such curve, though single readings can be large; an effect the other way counts as inactive or inconclusive.
SMILES,SW480 rereplic,MCF10A rerep,DRD3 antagonist,KB-3-1 cytotox,KB-V1 MDR tox,DRD3 agonist
CCOc1cc(C2c3c(oc4cc(C)c(Cl)cc4c3=O)C(=O)N2Cc2ccco2)ccc1O (stereo not drawn),.,?,.,?,1.84µM,.
NNC(=S)Nc1c(F)cc(F)cc1Br,.,?,.,.,.,.
CCOC(=O)C1(Cc2ccccc2)CCN(Cc2ccc(C)s2)CC1,.,?,.,.,?,.
CCC(C)[C@H]1O[C@]2(C=C[C@@H]1C)C[C@@H]1C[C@@H](C/C=C(\C)[C@@H](O[C@H]3C[C@H](OC)[C@@H](O[C@H]4C[C@H](OC)[C@H](NC(C)=O)[C@H](C)O4)[C@H](C)O3)[C@@H](C)/C=C/C=C3\CO[C@@H]4[C@H](O)C(C)=C[C@@H](C(=O)O1)[C@]34O)O2 (stereo partly drawn),/,/,/,/,/,.
NC(=O)COCCN1CCN(C(c2ccccc2)c2ccc(Cl)cc2)CC1 (stereo not drawn),/,/,/,/,/,.
COc1ccc(-c2nc(CSCC(=O)N3CCN(c4cccc(C)c4C)CC3)c(C)o2)cc1OC,/,/,/,?,.,.
Cc1cc(O)c(C2=Nc3ccccc3SC(c3ccc(Cl)cc3)C2)c(=O)o1 (stereo not drawn),/,5.2µM,.,.,?,.
O=C(O)CCCc1ccc2ccc3cccc4ccc1c2c34,.,16.4µM,.,.,.,.
O=C(Nc1ccc(NC(=O)c2cccs2)cc1)c1cccs1,.,.,.,.,.,.
CSc1cccc(CN2CCN(CCC(C)C)C(CCO)C2)c1 (stereo not drawn),.,.,-51,.,.,.
COc1cc2c(-c3ccccc3Cl)nc3c(c(C)nn3-c3ccccc3)c2cc1OC,/,/,/,.,?,59
N#Cc1nc(-c2ccc(OCc3ccccc3)cc2)oc1NCc1cccnc1,.,.,.,.,.,.
N#CC1=C(N)Oc2c(ccc3ccccc23)C1c1ccsc1 (stereo not drawn),?,?,.,6.5µM,?,.
O=C1CC(c2ccccc2)=Nc2ccccc2N1,.,.,.,.,.,.
N#Cc1ccc(CSc2nc(N)cc(N)n2)cc1,.[1.84 µM],.,-55,.,?,.
CC(=O)c1ccc(S(=O)(=O)Nc2ccc(-c3cn4c(C)csc4n3)cc2)cc1,/,/,/,.,.,.
COc1ccc(OC(=O)c2cn(-c3cccc(OC)c3)c(=O)c3ccccc23)cc1,/,/,/,.,.,.
COc1ccc(S(=O)(=O)N2c3ccccc3OCC2C)cc1 (stereo not drawn),2.6µM,1.3µM,.,1.2µM,?,.
COc1ccc(C(CNC(=O)c2ccc(C)c(S(=O)(=O)Nc3ccccc3OC)c2)N2CCCC2)cc1 (stereo not drawn),.,.,-93,.,.,.
Fc1ccc2nc(Nc3nc4c(F)cccc4s3)sc2c1,/,?,.,.,?,.
CCOCCCNC(=S)NCCc1ccccc1,.,.,.,.,.,.
CNc1nc2c(c(=O)n(C)c(=O)n2C)n1CC(O)COc1ccc(OC)cc1 (stereo not drawn),/,/,/,?,.,.
Cc1cccc(NC(=O)C(C)C(=O)c2ccccc2)c1 (stereo not drawn),.,.,.,.,.,.
COc1cc(OC)cc(C(=O)N2CCN(C3CCN(Cc4ccccc4)CC3)CC2)c1,.,.,-62,.,.,.
CCCOC(=O)c1ccc(Oc2cn[nH]c2-c2ccc(O)cc2O)cc1,.,?,.,?,.,.
SMILES,SW480 rereplic,MCF10A rerep,DRD3 antagonist,KB-3-1 cytotox,KB-V1 MDR tox,DRD3 agonist
c1ccc(-c2nc(-n3ccnc3)nc(-n3ccnc3)n2)cc1,.,?,.,.,?,.
O=C(c1cc(C2CC2)nn1-c1ccccc1)N1CCN(c2ncc(C(F)(F)F)cc2Cl)CC1,.,13µM,.,.,16µM,.
Cc1cccc(NC(=O)CC2C(=O)NCCN2C(=S)Nc2ccccc2)c1 (stereo not drawn),.,16.4µM,.,.,.,.
O=C1c2ccccc2C(=O)C1c1ccc(O)cc1,?,.,.,.,.,.
COCCCNC(=S)NC1CC2CCCC(C1)N2Cc1cccs1 (stereo not drawn),.,?,.,.,?,.
CCCn1c(=O)c(C(=O)Nc2ccccc2C)c(O)c2ccccc21,.,?,.,.,20.6µM,.
COc1cc(/C=C2\C(=O)ON=C2c2ccccc2)cc(Br)c1O,?,?,.,?,?,.
O=C(NCCN1CCN(c2ccccc2)CC1)C1CCN(S(=O)(=O)c2cccs2)CC1,.,.,.,.,.,46
CCOC(=O)C1=C(CSc2nc(-c3ccccc3)ccc2C#N)OC(N)=C(C#N)C1c1ccc(OC)cc1 (stereo not drawn),?,16µM,.,.,.,.
CC1CCN(CCCNC(=O)c2cc3sccc3n2C)CC1,.,.,-86,.,?,.
O=C(N/N=C/c1c(-c2ccccc2)[nH]c2ccccc12)c1cccnc1,23µM,?,.,?,.,.
COc1ccc2c(c1)C1(Nc3ccccc3-c3nc4ccccc4n31)C(=O)N2C (stereo not drawn),.,.,?,.,.,.
O=[N+]([O-])c1ccc(NN=Cc2ccccc2O)nc1,2.6µM,?,.,.,.,.
O=C(CSc1nc2ccccc2o1)NCc1ccc2c(c1)OCO2,.,.,.,.,.,.
Oc1ccc(C[C@H]2CNC(=S)N2CC2CCCN2C[C@H](Cc2ccc(O)cc2)N2C[C@H](Cc3ccc(O)cc3)N(CC3CCCCCC3)C2=S)cc1 (stereo partly drawn),?,10.3µM,.,20.6µM,?,.
COc1ccc(CCNC(=O)C2(c3cccs3)CCOCC2)cc1,/,/,/,.,.,.
CC1CCN(S(=O)(=O)c2ccc([N+](=O)[O-])cc2)CC1,.,.,.,.,.,.
